Source: PubChem BioAssay (NCATS)
Inconclusive results are not listed. A call without a number means that no potency is given here. The source made the active and inactive calls. The call rests on the fitted dose curve; in most records, active means well fitted curve in the direction sought with a large enough effect; inconclusive means small, poorly fitted or top-dose-only effect, or another doubt; inactive means no such curve, though single readings can be large; an effect the other way counts as inactive or inconclusive.

Experiments:
[1] = target: Glutathione peroxidase 1 (Homo sapiens) (UniProt P07203); test: Primary qHTS Assay for Inhibitors of Recombinant Selenoprotein Glutathione Peroxidase 1 (GPX1) (AID 1845191); further: nearly all actives have a fitted effect of over 65% in size
Method in brief: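 GR-coupled readout: NADPH consumption tracked by fluorescence, ex 340/em 450 nm, at t=0 and after 15 min at RT. Final mix 10 nM GPX1, 1 mM GSH, 0.5 mM CHP, 0.5 mM NADPH, 100 nM GR, 0.01% BSA, following 30 min enzyme–compound preincubation.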

[2] = target: Phospholipid hydroperoxide glutathione peroxidase GPX4 (Homo sapiens) (UniProt P36969); test: Primary qHTS Assay for Inhibitors of Recombinant Selenoprotein Glutathione Peroxidase 4 (GPX4) (AID 1845192); further: series mostly up to about 50 µM; nearly all actives have a fitted effect of over 65% in size
Method in brief: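 Steps: GPX4 plus compound, 30 min RT; add GR/GSH/NADPH master mix; start with cumene hydroperoxide; read 340/450 nm fluorescence at 0 and 15 min. Finals were 200 nM GPX4, 1 mM GSH, 0.5 mM CHP, 0.5 mM NADPH, 100 nM GR.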

[3] = target: Luciferin 4-monooxygenase (Photinus pyralis) (UniProt P08659); test: Primary firefly luciferase (FLuc) qHTS assay for identification of artifact compounds. (AID 1845220); further: nearly all actives have a fitted effect of over 60% in size; further: potency means the concentration at half of the fitted maximal effect
Method in brief: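 Enzymatic FLuc inhibition assay: compounds pre-exposed to luciferin/ATP (10 uM each) for 15 min, then purified P. pyralis enzyme at 10 nM added. Read-out: luminescence at 5 min.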

[4] = test system: Nanoluciferase (engineered Oplophorus gracilirostris luciferase); test: Primary Nanoluciferase (NLuc) qHTS assay for identification of artifact compounds. (AID 1845222); further: potency means the concentration at half of the fitted maximal effect
Method in brief: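 S16 cell supernatant NLuc, 1:55; cpds qHTS; 15 min RT dark; Nano-Glo substrate 1:100, 5 min; luminescence; Hill fit of % inhibition.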

[5] = Primary redox qHTS assay for identification of artifact compounds. (AID 1845223)
Method in brief: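 Redox-cycling detection via DTT (250 uM final) oxidation coupled to Amplex Red (25 uM)/HRP (250 mU/mL) in HBSS. 15 min preincubation plus 30 min after DTT, room temperature. Ex/Em 525/598 nm; 4-parameter Hill fit against DMSO and 10 uM DA3003.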

[6] = Primary fluorescence-based thiol-reactive (MSTI) qHTS assay for identification of artifact compounds. (AID 1845221); further: nearly all actives have a fitted effect of over 65% in size; further: potency means the concentration at half of the fitted maximal effect
Method in brief: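 A multi-concentration qHTS design tested compounds against 4 uM MSTI, pH 7.4 phosphate-buffered saline. Plates were protected from light for 1 h at room temperature before imaging fluorescence.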

Chain of Glutathione peroxidase 1 (Homo sapiens) (P07203 whole entry, looked up): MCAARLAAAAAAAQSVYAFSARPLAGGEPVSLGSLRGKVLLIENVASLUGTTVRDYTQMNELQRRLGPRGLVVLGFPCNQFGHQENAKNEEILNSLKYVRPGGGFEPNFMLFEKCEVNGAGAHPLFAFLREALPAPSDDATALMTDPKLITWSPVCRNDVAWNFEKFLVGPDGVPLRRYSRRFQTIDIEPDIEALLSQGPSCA
Chain of Phospholipid hydroperoxide glutathione peroxidase GPX4 (Homo sapiens) (P36969 whole entry, looked up): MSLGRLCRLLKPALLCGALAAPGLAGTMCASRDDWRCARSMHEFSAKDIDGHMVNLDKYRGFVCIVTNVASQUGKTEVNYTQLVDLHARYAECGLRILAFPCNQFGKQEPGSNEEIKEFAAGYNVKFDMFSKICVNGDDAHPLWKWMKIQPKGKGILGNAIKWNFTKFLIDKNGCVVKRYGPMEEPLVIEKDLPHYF

Row | Compound | Potency [1] | Potency [2] | Potency [3] | Potency [4] | Potency [5] | Potency [6]
1 | C=C1CC2OC(=O)C(=C)C2C(O)/C=C(\C)CCC1O (stereo not drawn) | inactive | inactive | inactive | inactive | inactive | 
2 | Cc1c(NC(=O)c2cc3c(s2)CCCC3)cccc1-c1cn(C)c(=O)c(Nc2ccc(C3C(=O)N(C)CCN3C)cc2)n1 (stereo not drawn) | inactive | inactive | 4.78 µM (active) | inactive | inactive | 
3 | CC1CCCC(O)CC(=O)c2c(O)cc(O)cc2CC(=O)O1 (stereo not drawn) | inactive | inactive | inactive | inactive | inactive | 
4 | C/C1=C/CCC2=CC(OC2=O)C(C)(C)/C=C/C1=O (stereo not drawn) | inactive | inactive | inactive | inactive | inactive | 
5 | C=C1C(=O)O[C@@H]2C[C@]3(C)[C@@H](CCC(C)O)[C@@H]3C[C@H]12 (stereo partly drawn) | inactive | inactive | inactive | inactive | inactive | 
6 | COc1cccc(NCCC2(c3ccccc3)CC(C)(C)OC(C)(C)C2)c1 | inactive | inactive | inactive | inactive | inactive | 
7 | COc1cc2c(cc1OC(C)C)[C@H](c1ccc(Cl)cc1)N(c1ccc(N(C)CC3CCC(N4CCN(C)C(=O)C4)CC3)cc1)C(=O)C2 (stereo partly drawn) | inactive | inactive | inactive | inactive | inactive | 
8 | N#Cc1cc(-c2ccnc(Nc3ccc(N4CCOCC4)cc3)n2)ccc1OC1CCOCC1 | inactive | inactive | inactive | inactive | inactive | 
9 | CCC(CC)Nc1nc(C)c(-c2ccc(OC(F)(F)F)cc2OC)nc1OC | inactive | inactive | inactive | inactive | inactive | 
10 | NC(=O)N1CCC(CC(=O)N2CCC(C3c4ncc(Br)cc4CCc4cc(Cl)cc(Br)c43)CC2)CC1 (stereo not drawn) | inactive | inactive | inactive | inactive | inactive | 
11 | C=CC(=O)N1CCN(C(=O)CNc2cc(-c3ccccc3Cl)c(Cl)cc2OC)CC1 | inactive | inactive | inactive | inactive | inactive | 
12 | Cc1ccc(O)cc1Nc1ccnc(Nc2cccc(C(N)=O)c2)n1 | inactive | inactive |  | inactive | inactive | inactive
13 | CC(C)Nc1nc(Nc2ccccc2)nc(-c2ccccc2)n1 | inactive | inactive |  | inactive | inactive | inactive
14 | CCOC(=O)CCNc1cc(N2CCc3ccccc3CC2)nc(-c2cccnc2)n1 | inactive | inactive |  | inactive | inactive | inactive
15 | COC(=O)/C=C/C=C/C(=O)OC1C=C2COC(=O)C2(O)C2(C)CCCC(C)(C)C12 (stereo not drawn) | inactive | inactive |  | inactive | inactive | inactive
16 | CCOC(=O)c1csc(Nc2ccc(Cl)cc2)n1 | inactive | inactive |  | inactive | inactive | inactive
17 | COCCCNC(=O)c1ccc(Cn2c(=O)c3ccccc3n(Cc3ccc(C(C)C)cc3)c2=O)cc1 | inactive | inactive |  | inactive | inactive | inactive
18 | CCc1ccc(-c2nc(CSCC(=O)NCCc3ccccc3)c(C)o2)cc1 | inactive | inactive |  | inactive | inactive | inactive

Row | Compound | Potency [1] | Potency [2] | Potency [3] | Potency [4] | Potency [5] | Potency [6]
19 | Cc1cc(C(=O)Nc2cc(Nc3ccc4c(/C=C/c5ccccn5)n[nH]c4c3)ccc2F)n(C)n1 | inactive | inactive |  | inactive | inactive | 11.9 µM (active)
20 | COc1ccc(-c2ccccc2)cc1NS(=O)(=O)c1cc(Cl)cc(Cl)c1O | inactive | inactive |  | 7.38 µM (active) |  | 
21 | CC1=C(C(=O)Nc2cc(Cl)ccc2Cl)C(c2ccco2)C2=C(CCCC2=O)N1 (stereo not drawn) | inactive | inactive |  | inactive | inactive | inactive
22 | Cc1cc(C(C)Nc2ccccc2C(=O)O)c2nc(N3CCOCC3)cc(=O)n2c1 (stereo not drawn) | inactive | inactive |  | inactive |  | 
23 | C=CC(C)(O)CC/C=C(/C)COC(=O)C(C)C1CCC(C)(C=C)O1 (stereo not drawn) | inactive | inactive |  |  | inactive | inactive
24 | O=C(Nc1ccc2[nH]nc(-c3ccncc3)c2c1)[C@@H]1CCN(CC(=O)N2CCN(c3ccc(-c4ncccn4)cc3)CC2)C1 | inactive | inactive |  | inactive | inactive | inactive
25 | NCC1CCN(c2nccc(-c3ccc4ccccc4c3)n2)CC1 | inactive | inactive |  | inactive | inactive | inactive
26 | CN(C)Cc1ccc(-c2cnn3c(-c4cccc(NC(=O)c5cccc(C(F)(F)F)c5)c4)ccnc23)cc1 | inactive | inactive |  | inactive | inactive | inactive
27 | C=C1C(=O)O[C@@H]2/C=C(\C)CC/C=C(/C=O)[C@H](OC)[C@@H](OC(=O)C(C)C)[C@@H]12 | inactive | inactive |  | inactive | inactive | inactive
28 | O=C(Nc1nnc(-c2ccc3c(c2)OCCO3)o1)C1CCCCC1 | inactive | inactive |  | inactive | inactive | inactive
29 | O=C(NCCCNC(=O)c1ccc[nH]c1=O)c1cc(-c2ccccc2)on1 | inactive | inactive |  |  | inactive | inactive
30 | O=C(COc1ccc(C(=O)c2ccccc2)cc1)NC1CCN(Cc2ccccc2)CC1 | inactive | inactive |  | inactive | inactive | inactive
31 | COc1ccccc1C(=O)Nc1cccc(NC(=O)c2cccc(C)c2)c1 | inactive | inactive |  | inactive | inactive | inactive
32 | O=C(Nc1ccc(Cl)cc1)Nc1cccc(-c2cccc(N3CCCC3)n2)c1 | inactive | inactive |  | inactive | inactive | inactive
33 | O=C(O)c1cccc(-c2ccc(-c3cn(C(=O)N4CCCCC4Cc4ccccc4)nn3)cc2)c1 (stereo not drawn) | inactive | inactive |  |  | inactive | inactive
34 | CC(=O)Nc1cccc(Nc2ncnc(N3CCC(OCc4ccc(OC(F)(F)F)cc4)CC3)n2)c1C | inactive | inactive |  | inactive | inactive | inactive
35 | COc1ccccc1-c1ccc(-c2cn(C(=O)N3CCCCC3Cc3ccccc3)nn2)cc1 (stereo not drawn) | inactive | inactive |  | inactive | inactive | inactive
36 | CC(C)(C)c1ccc(C(=O)Nc2cn3cc(-n4ccnc4)ccc3n2)cc1 | inactive | inactive |  | inactive | inactive | inactive
